Screening results as filed in PubChem BioAssay.
HP1b chromo inh – HP1-beta chromodomain-methylated histone interaction inhibition. AID 540317. Potency, µM (series often up to 114 µM), for the others: at the highest dose activity change, negative = inhibition, hits mostly inhibitors. 0.56% of 390,000 active. P83916. AlphaScreen HP1-beta / biotin-H3K9me3 peptide binding; further: potency means the concentration at half of the fitted maximal effect; nearly all actives have a fitted effect of over 70% in size
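AlphaScreen: HP1-beta (50 nM) preformed 30 min with biotin-H3(1-18)K9me3 peptide (50 nM) in PBS pH 7.4, 0.01% Tween-20. Compound added for 30 min at RT, then streptavidin donor/nickel chelate acceptor beads (10 ug/mL) for 30 min.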
CtBP-E1A inh – CtBP/E1A binding inhibition; AlphaScreen GST-E1A/His-CtBP binding, 1536-well; hits give low values; activity change, % (test concentration not listed); 0.49% of 340,000 active; AID 651724; in the data active means activity change below about -65%; inconclusive means mostly about -30% to -63%; further: on the % scale 0 is the no-effect control and ±100 the full control effect
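GST-E1A and His-tagged CtBP (125 nM each as 5X stock) were preincubated with pin-transferred compound for 2 h at 37 °C in the dark, then glutathione donor and nickel acceptor beads were added for 1 h before AlphaScreen reading.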
G9a block – G9a (human) methyltransferase inhibition. Q96KQ7. G9a H3K9 monomethylation, AlphaScreen, 2 h. Potency, µM (highest dose often 102 µM), for the others: at the top dose activity, negative = inhibition, most hits filed as inhibitors. 8.8% of 350,000 active; further: potency means the concentration at half of the fitted maximal effect; on the % scale 0 is the no-effect control and ±100 the full control effect; nearly all actives have a fitted effect of over 75% in size
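Methyltransferase reactions run at room temperature for 2 h (20 nM enzyme, 500 nM biotin-H3K9 peptide, 20 uM SAM) after a 15 min compound preincubation; product detected by AlphaScreen beads and anti-H3K9me1 antibody.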
Six1-Eya2 blk – Six1/Eya2 interaction inhibition; AlphaScreen GST-Six1/His-Eya2 binding, biochemical; hits give low values; activity change, % (no concentration beside the values); 0.56% of 360,000 active; in the data active means activity change below about -65%; inconclusive means mostly about -30% to -63%; further: on the % scale 0 is the no-effect control and ±100 the full control effect
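AlphaScreen with GST-Six1 and His-Eya2 (5X mix: 250 nM and 500 nM), glutathione donor and nickel acceptor beads; buffer 50 mM Tris pH 8.0, 300 mM NaCl, 1 mM TCEP; 1 h at 37 C in the dark.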
BAZ2B inh – inhibitors of human BAZ2B bromodomain. AlphaScreen BAZ2B-H3K14Ac peptide displacement. 4.4% of 360,000 active. Q9UIF8. AID 504333. Potency, µM (doses to about 114 µM), without a hit: at the top dose activity change, negative = inhibition, hits mostly inhibitors; further: potency means the concentration at half of the fitted maximal effect; on the % scale 0 is the no-effect control and ±100 the full control effect; nearly all actives have a fitted effect of over 60% in size
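AlphaScreen luminescence quantifies BAZ2B engagement of H3K14Ac peptide; the protein and biotinylated peptide are both at 50 nM final, buffer PBS pH 7.4 with 0.01% Tween-20, all steps at room temperature.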
JMJD2A Tudor – JMJD2A Tudor domain (human) inhibition. O75164. AlphaScreen JMJD2A-Tudor / H3K4me3 peptide binding. Potency, µM (highest dose often 114 µM), inactives show top-dose activity change, negative = inhibition, hits mostly inhibitors. 4.4% of 390,000 active; further: potency means the concentration at half of the fitted maximal effect; on the % scale 0 is the no-effect control and ±100 the full control effect; nearly all actives have a fitted effect of over 50% in size
Numbers without * were called inactive; u = inconclusive; x = not tested or not shown; [ ] = remark or other dose. Most compounds without a hit are left out; they make up all but 10% or so of the library. Unless noted, the call rests on the fitted dose curve; in most records, active means well fitted inhibition curve with a large enough effect; inconclusive means small, poorly fitted or top-dose-only effect; inactive means no such curve, though single readings can be large or run the other way.

SMILES	HP1b chromo inh	CtBP-E1A inh	G9a block	Six1-Eya2 blk	BAZ2B inh	JMJD2A Tudor
COc1ccc(NC(=S)NC(=O)/C=C/c2cccs2)cc1	19%	-8	u	-27	-12%	-20%
CCOC(=O)C1CCC(CN(Cc2ccc(OC)cc2)S(=O)(=O)c2ccc(F)c(C(=O)Nc3c(C)cccc3C)c2)CC1 (configuration not stated)	26%	x	0%[59 µM]	x	0%	-21%
O=c1c2ccccc2c(-c2n[nH]c(=S)o2)nn1Cc1ccccc1	56%	x	4µM*	-20	-36%	u
Cc1ccc(N2C(=O)C3C(c4ccccc4)N4CCCN4C3(C)C2=O)cc1 (configuration not stated)	43%	-22	7.9µM*	-3	-8%	-5%
COc1ccc(N)cc1NC(=O)CN1CCCC1	-8%	4	u	10	-28%	-18%
COc1cc(CN2CCC(N3CCC(C(=O)N4CCCC4)CC3)CC2)cc2c1OCO2	31%	0	x	-1	1%	-14%
CCCNS(=O)(=O)c1cc(CN2C(=O)c3cccnc3C2=O)ccc1OC	8%	-10	-8%	-4	u	89µM*
NS(=O)(=O)c1ccc(Nc2nc(-c3ccc4ccccc4c3)cs2)cc1	-7%	-11	35µM*	-6	-5%	u
CCN(CCNC(=O)CN1CCN(Cc2ccc(Cl)cc2)C1=O)c1ccccc1	-12%	-18	11µM*	-15	u	-25%
COc1ccc(-n2c(N)c(C(=O)NCc3cccnc3)sc2=S)cc1	18%	5	9%	5	-3%	3%
COc1ccc(/C=N/Nc2nc(-c3ccc(C)cc3)c(NC(C)=O)s2)cc1	u	0	10µM*	-12	u	56µM*
COC(=O)c1ccccc1NC(=O)CCC(=O)N1CC(C)Sc2ccccc21 (configuration not stated)	40%	x	6%[59 µM]	x	-4%	14%
C=CCOC(=O)Nc1nc(CCNC(=O)OC(C)(C)C)c(C(=O)O)s1	x	2	x	8	x	x
O=C1CCCc2nc(N3CCN(c4ccccc4)CC3)ncc21	u	-2	29%	10	4%	-22%[57.1 µM]
c1ccc(CNc2nc3ccccc3n3cnnc23)cc1	26%	-25	7%	5	3%	u
CNC(=S)N(CCc1c(C)[nH]c2ccc(C)cc12)Cc1ccc(OC)c(OC)c1	-2%	-22	50µM*	-24	32µM*	u
Cc1ccc(S(=O)(=O)c2nc(S(C)(=O)=O)sc2N2CCC(C)CC2)cc1	9%	-1	35µM*	-1	-16%	-36%
CCOC(=O)c1sc(N/N=C/c2ccc(N(C)C)cc2)nc1C	43%	3	-4%	9	u	u
CC(C)(C)NC(=O)CCc1nnc(Cc2c[nH]c3ccccc23)o1	35%	-20	45µM*	-2	18%	-15%
COc1cccc(S(=O)(=O)N(C)C[C@@H]2OCc3cn(nn3)CCCC(=O)N([C@H](C)CO)C[C@H]2C)c1	x	-23	x	11	x	x
Cc1cccc2nc(-c3ccccn3)c(Nc3ccc(F)cc3)n12	19%	x	-3%[59 µM]	x	16µM*	45µM*
CCN1CCN(C(=O)C(C)Nc2ccc(OC)cc2OC)CC1 (configuration not stated)	2%	-3	45µM*	-9	u	u
CCN(CC)c1ccc(S(=O)(=O)N2CCOCC2)cc1NC(=O)CSc1nncs1	5%	-5	35µM*	-2	11%	-3%
COc1ccc(C(=O)N2CCN(c3ccc(C)c(C)c3)CC2)cc1OC	26%	-5	-28%	-12	3%	-20%
COc1cc(NC(=O)c2ccnc(N)c2)cc(C(=O)Nc2cccc(C(F)(F)F)c2)c1	-8%	1	-11%[12.7 µM]	-8	50µM*	u
SMILES	HP1b chromo inh	CtBP-E1A inh	G9a block	Six1-Eya2 blk	BAZ2B inh	JMJD2A Tudor
COc1ccc(Oc2ncc3nc(-c4ccccc4)c(=O)n(C4CC4)c3n2)cc1	x	x	3%[12.7 µM]	x	x	x
CCOC(=O)C(CC)Sc1nc2c(c(=O)[nH]c(=O)n2C)n1C/C=C(/C)Cl (configuration not stated)	-11%	-4	u	-6	-3%	18µM*
O=S(=O)(c1ccc(S(=O)(=O)N2CCC(O)CC2)cc1)N1CCCC1	14%	3	8%	6	-3%	-9%
CCCN1CNc2c(c(=O)[nH]c(=S)n2CCc2ccc(C)c(C)c2)C1	22%	x	x	x	x	-16%
CC(C)(C)[C@@H]1C=C(C(N)=O)O[C@H](OCCCCO)C1	41%	0	x	1	x	-10%
O=C(CNc1ccc(Cl)cc1)c1ccc(Br)cc1	45%	0	-45%	-13	-8%	0%
CN(C)S(=O)(=O)c1cccc(C(=O)N(Cc2ccc(F)cc2)Cc2ccco2)c1	-4%	0	6%[2.33 µM]	2	8%	-36%
CCCCC(=O)Nc1ccc2c(c1)nc1n2CCN(CCOC)C1	50%	x	32µM*	7	-11%	-27%
Cc1cc(C)cc(NC2=C(N)C(=O)c3ccccc3C2=O)c1	-19%	u	1.6µM*	-70*	u	u
O=C1CC(c2ccccc2)Oc2cc(O)cc(O)c21 (configuration not stated)	36%	7	30%[12.7 µM]	1	-8%	-11%
Cn1c(=S)c2[nH]c(SCc3cccnc3)nc2n(C)c1=O	1%	-22	x	3	x	8.9µM*
Cc1nc(Nc2ccc(S(N)(=O)=O)cc2)sc1-c1ccccc1	-19%	-3	32µM*	-13	u	u
Cc1ccc(C(=O)C(c2ccccc2)N2Cc3ccccc3C2=N)cc1 (configuration not stated)	u	-24	11µM*	-28	32µM*	28µM*
N#CC1=C(N)Oc2cc(O)c(Cl)cc2C1c1ccccc1F (configuration not stated)	26%	x	50µM*	0	-11%	-13%
CC1=C(C(=O)OCC(Cl)(Cl)Cl)N2C(=O)C(NC(=O)Cc3ccccc3)C2SC1 (configuration not stated)	21%	19	40µM*	-1	2%	-6%
COc1cc(C(=O)O/N=C2\CCCc3c2ccc(OC)c3[N+](=O)[O-])cc(OC)c1OC	47%	2	u	9	-3%	-5%[11.4 µM]
CCOc1ccccc1-n1c(=S)sc2c(=O)n(-c3ccccc3)c(=S)[nH]c21	24%	-9	16%[59 µM]	-18	-30%	79µM*
COc1cccc(/C=N/Nc2nc3ccccc3[nH]2)c1OC	23%	-11	x	-2	-36%	-23%
